PubChem BioAssay (NCI)
Compounds without any hit were thinned out: in the full panel of roughly 83,000, 20% have a hit.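 Testing used 96-well plates and a 48-hour single-concentration exposure. Example: -40 means 40% of the starting cells died.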 Active and inactive are the calls of the source. The calls were made as follows: active = growth percent below 10; inactive = the rest.

Legend:
Assay in all cases: NCI-60 one-dose screen, 48 h (100 = growth as untreated, 0 = no growth, -100 = all killed)
Conditions in all cases: 10 µM unless noted
[1] = test system: NCI-H23 lung
[2] = test system: NCI-H226 lung
[3] = test system: NCI-H322M lung
[4] = test system: HOP-62 NSCLC
[5] = test system: NCI-H460 lung
[6] = test system: HOP-92 NSCLC
[7] = test system: NCI-H522 lung
[8] = test system: A549/ATCC NSCLC
[9] = test system: 786-0 renal
[10] = test system: COLO 205 colon

Measured: growth

Cc1ccc(/C=C/c2c(C(=O)/C=C/c3ccc(Cl)cc3)c(C)nc3ccccc23)cc1
active: [1] 2.79% | [2] -30.4% | [4] 3.89% | [5] -73.9% | [6] 0.669% | [7] 5.16% | [9] -17.5% | [10] 6.99%
inactive: [3] 51.7% | [8] 78.8%

O=C(/C=C/c1c(Cl)nc2sccn12)c1nccs1
inactive: [1] 94.2% | [2] 83.4% | [3] 104% | [4] 88.2% | [5] 92.7% | [6] 63.8% | [7] 72.4% | [8] 88% | [9] 102% | [10] 104%

COc1ccc(OC)c(-c2c(C#N)c(-c3ccc(Cl)cc3)nc3c2c(-c2ccccc2)nn3-c2ccccc2)c1
inactive: [1] 102% | [2] 98.3% | [3] 95.7% | [4] 99.3% | [5] 103% | [6] 101% | [7] 86% | [8] 98.4% | [9] 98.1% | [10] 104%

CCc1ccccc1-n1c(N)c(C#N)c(-c2ccc(N(C)C)cc2)c(C#N)c1=O
inactive: [1] 96.2% | [2] 98.6% | [3] 86.3% | [4] 106% | [5] 96.4% | [6] 68.3% | [7] 93.7% | [8] 98.9% | [9] 93.9% | [10] 114%

COC(=O)[C@]12CC[C@@H](C)[C@H](C)[C@@H]1C1=CC[C@@H]3[C@@]4(C)C(C=O)=C[C@@](C)(COS(C)(=O)=O)C4[C@H](O)C[C@@]3(C)[C@]1(C)CC2 (stereo not given in full)
active: [1] -50.1% | [2] -67.2% | [3] -1.44% | [4] -63.6% | [5] -58.2% | [6] -74.3% | [7] -82.6% | [8] -67.1% | [9] -91.5% | [10] -70.8%

O=C1N=c2cc3c(cc2=C/C1=C/c1sc(=S)n(CCc2ccc(O)cc2)c1O)OCCO3
inactive: [1] 71.2% | [2] 93.5% | [3] 95.9% | [4] 97% | [5] 83.8% | [6] 56.7% | [7] 37.3% | [8] 99.1% | [9] 80.5% | [10] 75.6%

CC(=O)[C@@H]1CC[C@]2(COS(=O)(=O)c3ccc(C)cc3)CC[C@]3(C)[C@H](CC[C@@H]4[C@@]5(C)CCCNC(C)(C)[C@@H]5CC[C@]43C)[C@@H]12
inactive: [1] 78.6% | [2] 86% | [3] 93.7% | [4] 87.1% | [5] 41.8% | [6] 57.6% | [7] 89.8% | [8] 70.5% | [9] 89.5%
active: [10] -62.4%

C=C(C)[C@@H]1CC[C@]2(C(=O)NC3CCCCC3)CC[C@]3(C)[C@H](CC[C@@H]4[C@@]5(C)CCCNC(C)(C)[C@@H]5CC[C@]43C)[C@@H]12
active: [5] -56.5% | [10] -63.1%
inactive: [1] 76.7% | [2] 63% | [3] 65.7% | [4] 80.4% | [6] 62.3% | [7] 60% | [8] 41.2% | [9] 62.7%

Cc1cc[c-]cc1.Fc1c[c-]c(-c2ccccn2)c(F)c1.[Pt+2].c1ccc(P(C[PH+](c2ccccc2)c2ccccc2)c2ccccc2)cc1
inactive: [3] 19.2% | [9] 23.1%
active: [1] 7.43% | [2] -2.11% | [4] 2.59% | [5] 3.67% | [6] -16.3% | [7] 8.51% | [8] 8.52% | [10] -41.2%

COc1cc(-c2n/c(=C\c3c(O)[nH]c4ccc(Cl)cc34)cc3c2=Nc2ccccc2-3)cc(OC)c1OC
inactive: [2] 62.6% | [3] 68%
active: [1] -2.92% | [4] -8.81% | [5] -38% | [6] -25.4% | [7] -0.596% | [8] -39.4% | [9] -37.1% | [10] 8.86%

Nc1cc2c3c(cccc3c1)C(=O)N(CCN1CCCC1)C2=O
inactive: [1] 39.5% | [3] 54.5% | [4] 44.4% | [6] 27.5% | [7] 29.3% | [8] 14.8% | [9] 46.4% | [10] 14%
active: [2] -7.42% | [5] 2.15%

C=C(C)[C@@H]1CC[C@]2(C)[C@H](CC=C3[C@@H]4CC(C)(C)CC[C@]4(C(N)=O)CC[C@]32C)[C@@]1(C)CCC#N
active: [7] 7.77% | [10] -12.1%
inactive: [1] 27.9% | [2] 49.7% | [3] 72.1% | [4] 56.7% | [5] 12.8% | [6] 32% | [8] 17.6% | [9] 26.1%

NCCCNc1nc2ccccc2c2c(=O)c3cccc(Cl)c3sc12
inactive: [1] 44.7% | [2] 59.6% | [3] 22.4% | [4] 19.3% | [6] 38.1% | [9] 33.6%
active: [5] -75% | [7] -48.5% | [8] -2.55% | [10] -50.6%
